Data published in PubChem BioAssay (Tox21).
Results filed as inconclusive are left out. Unmarked numbers belong to inactive results. Calls of active or inactive are those of the source. Calls come from the whole dose curve; as a rule, active = well fitted cell-killing curve with a large enough effect in the repeat runs; inconclusive = weak or mixed curves, or effect the other way; inactive = flat fitted curve, though single readings scatter.
% is set by controls: 0 for no effect and ±100 for the full control effect; potency is the fitted concentration of half-maximal effect.

Experiment: qHTS assay to identify small molecule agonists of the sonic hedgehog signaling (Shh) pathway - cell viability counter screen (AID 1259366); note: nearly all actives have a fitted effect of over 50% in size
Details: NIH/3T3 Gli1-Luc viability, CellTiter-Fluor, 24 h; series mostly up to 92.4 µM; viability change, negative = cytotoxic: at the top concentration
Source text: National Center for Advancing Translational Sciences [NCATS]
NIH Chemical Genomics Center [NCGC]
U.S. Environmental Protection Agency [EPA]
National Institutes of Environmental Health Sciences [NIEHS]
National Toxicology Program [NTP]
U.S. Food and Drug Administration [FDA]
The sonic hedgehog (Shh) pathway is essential for normal embryonic development. Dysregulation of the Shh pathway can cause severe developmental defects in organs. Therefore chemicals that interfere with the pathway are potential developmental toxicants. A cell line designated 3T3Gli1-Luc (DMB/OARSA/CFSAN/FDA, Laurel, MD), a NIH/3T3 derived clone containing stably integrated Gli1-Luc reporter is used to detect chemical interference of the Shh pathway, by changes in the expression of the firefly Luc gene under the control of the Gli1 transcriptional response element. This cell line was used to screen Tox21 libraries for identifying and prioritizing the potential developmental toxicants that interfere Shh pathway. The cytotoxicity of the compounds was tested in parallel by measuring the cell viability using CellTiter-Fluor assay system (Promega, Madison, WI) in the same wells.
Tox21 Assay Protocol Summary:
3T3 Gli1-Luc cells were dispensed at 2,000 per well in 5uL of culture medium into white solid bottom 1536-well plates (Greiner Bio-One, Monroe, NC) using a Multidrop Combi (Thermo Scientific, Waltham, MA) dispenser. The assay plates were incubated at 37 C and 5% CO2 for 4hr, and then 23nL of compounds dissolved in DMSO and positive control were transferred using a Pintool station (Wako, San Diego, CA). The assay plates were incubated at 37C and 5% CO2 for 24hr. For viability read, after 23hr of compound treatment, 1uL of CellTiter-Fluor reagent (Promega Corporation, Madison, WI) was added to each well of the assay plates using Flying Reagent Dispenser (FRD, Aurora Discovery, San Diego, CA) and incubated the assay plates at 37C for 1hr. The fluorescence signal was quantified using a ViewLux plate reader (Perkin Elmer, Shelton, CT).
In the case of `O=C1C=CCCC1`, the “viability change, negative = cytotoxic” value is reported as 0.885%.
In the case of `CC(C)(C)c1cc(C=O)cc(C(C)(C)C)c1O`, the “viability change, negative = cytotoxic” value is reported as -1.68% [at 42.5 µM].
With `C[C@]12CCC(=O)C=C1[C@@H]1C[C@@H]1[C@H]1[C@@H]3[C@@H]4C[C@@H]4[C@@]4(CCC(=O)O4)[C@@]3(C)CC[C@@H]12` the “viability change, negative = cytotoxic” value was 0.401% [at 42.5 µM].
For `Sc1nc(S)nc(S)n1`, the “viability change, negative = cytotoxic” value was -2.46% [at 42.5 µM].
With `Nc1nc(Cl)nc2c1ncn2[C@H]1C[C@H](O)[C@@H](CO)O1` the “viability change, negative = cytotoxic” value was 19%.
In the case of `SCCOCCOCCS`, the “viability change, negative = cytotoxic” value is reported as 2.4%.
In the case of `O=C(O)CNc1ccccc1`, the “viability change, negative = cytotoxic” value is reported as -4.4%.
For `O=C(O)COCC(=O)O`, the “viability change, negative = cytotoxic” value was -1.73%.
For `[O-][n+]1ccc(Cl)cc1`, the “viability change, negative = cytotoxic” value was 0.0672%.
In the case of `Oc1ccc(CCNCCCCCCNCCc2ccccc2)cc1O`, the Potency is reported as 29.8 µM (active).
In the case of `Cc1c(Cl)cccc1Nc1ccccc1C(=O)O`, the “viability change, negative = cytotoxic” value is reported as 11.2% [at 42.5 µM].
With `COC(=O)c1cc(Cl)ccc1[N+](=O)[O-]` the “viability change, negative = cytotoxic” value was -3.3%.
With `CCCCCCCCCCCCCCCCN` the “viability change, negative = cytotoxic” value was 1.22% [at 42.5 µM].
In the case of `CCCCCCCCCCCCSC#N`, the “viability change, negative = cytotoxic” value is reported as -10.8%.
For `COc1ccc(CN(CCN(C)C)c2ncccn2)cc1`, the “viability change, negative = cytotoxic” value was 3.26% [at 42.5 µM].
With `CC(C)(O)C(=O)O` the “viability change, negative = cytotoxic” value was 6.18%.
With `O=C1OC(=O)C2CC=CCC12` (stereo not given) the “viability change, negative = cytotoxic” value was 1%.
For `O=Cc1ccc([N+](=O)[O-])cc1`, the “viability change, negative = cytotoxic” value was -3.23%.
In the case of `CC(=O)Oc1cccc2c1C(=O)c1c(OC(C)=O)cc(C(=O)O)cc1C2=O`, the “viability change, negative = cytotoxic” value is reported as -19.9% [at 42.5 µM].
With `C(/C=C/C=C/Nc1ccccc1)=Nc1ccccc1` the “viability change, negative = cytotoxic” value was 18.5%.
For `C=C[Si](OCC)(OCC)OCC`, the “viability change, negative = cytotoxic” value was -8.38%.
For `CCCCOc1ccc(N)cc1`, the “viability change, negative = cytotoxic” value was -0.701%.
In the case of `C[C@H](CN1CCCC1)C(=O)c1ccc(C(F)(F)F)cc1`, the “viability change, negative = cytotoxic” value is reported as 5.11% [at 42.5 µM].
For `NC(=O)c1cc[n+](CC2=C(C(=O)[O-])N3C(=O)[C@@H](NC(=O)Cc4cccs4)[C@H]3SC2)cc1`, the “viability change, negative = cytotoxic” value was 0.54% [at 42.5 µM].
With `COc1cc(CNC(=O)CCCC/C=C/C(C)C)ccc1O` the “viability change, negative = cytotoxic” value was -0.902%.
For `CC1(C)CC(=O)CC(C)(C)N1`, the “viability change, negative = cytotoxic” value was 3.23%.
With `Cc1c(Nc2ncccc2C(=O)O)cccc1C(F)(F)F` the “viability change, negative = cytotoxic” value was 2.67% [at 42.5 µM].
Work on `COC=O` yielded a viability change, negative = cytotoxic of 14% [at 8.39 µM].
With `NC(=O)c1ccccc1C(N)=O` the “viability change, negative = cytotoxic” value was -2.48%.
For `CC(C)C[C@H](NC(=O)[C@H](Cc1ccccc1)NC(=O)c1cnccn1)B(O)O`, the Potency was 1.06 µM (active).
In the case of `CCc1ccc2c(c1)C(=O)c1ccccc1C2=O`, the “viability change, negative = cytotoxic” value is reported as -7.08%.
In the case of `CC1(COc2ccc(CC3SC(=O)NC3=O)cc2)CCCCC1` (stereo not given), the “viability change, negative = cytotoxic” value is reported as 6.74% [at 42.5 µM].
With `C=CC(=O)NC(C)(C)C` the “viability change, negative = cytotoxic” value was 2.85%.
With `CS(C)=O` the “viability change, negative = cytotoxic” value was -1.28%.
For `O=C(Cl)c1ccc(F)c(Cl)c1`, the “viability change, negative = cytotoxic” value was 4.4%.
For `Cc1cc(N)n(-c2ccccc2)n1`, the “viability change, negative = cytotoxic” value was 0.556%.
In the case of `CC(=O)CC/C=C(\C)CC/C=C(\C)CC/C=C(\C)CCC=C(C)C`, the “viability change, negative = cytotoxic” value is reported as -4.71% [at 42.5 µM].
With `O=C1c2ccccc2C(=O)C1c1ccc2cc(S(=O)(=O)O)cc(S(=O)(=O)O)c2n1` the Potency was 29.5 µM (active).
With `O=Cc1ccc(Cl)c([N+](=O)[O-])c1` the Potency was 27.3 µM (active).
For `OCCOc1cccc(OCCO)c1`, the “viability change, negative = cytotoxic” value was 2.27%.
